Measured values taken from PubChem BioAssay (NCI).
This is part of a sample that, as a whole, favours compounds with a hit. Of some 83,000 tested, about 20% had one in any assay.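 Growth was measured after 48 h exposure to one concentration of compound in 96-well plates. Values under 10 count as active.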 Values without a mark were called inactive. Active and inactive are the calls of the source.

Columns and labels:
Assay in all cases: NCI-60 one-dose screen, 48 h (100 = growth as untreated, 0 = no growth, -100 = all killed)
Settings in all cases: 10 µM unless noted
HCT-15 colon = test system: HCT-15 colon
HT29 colon = test system: HT29 colon
SNB-75 CNS = test system: SNB-75 CNS
SNB-19 CNS = test system: SNB-19 CNS
U251 CNS = test system: U251 CNS
PC-3 prostate = test system: PC-3 prostate
SK-MEL-5 melanoma = test system: SK-MEL-5 melanoma
UACC-62 melanoma = test system: UACC-62 melanoma
LOX IMVI melanoma = test system: LOX IMVI melanoma
SK-MEL-28 melanoma = test system: SK-MEL-28 melanoma

Row | SMILES | growth (HCT-15 colon) | growth (HT29 colon) | growth (SNB-75 CNS) | growth (SNB-19 CNS) | growth (U251 CNS) | growth (PC-3 prostate) | growth (SK-MEL-5 melanoma) | growth (UACC-62 melanoma) | growth (LOX IMVI melanoma) | growth (SK-MEL-28 melanoma)
1 | CC(=O)[C@@H]1CC[C@]2(C(N)=O)CC[C@]3(C)[C@H](CC[C@@H]4[C@@]5(C)CCC(=O)C(C)(C)[C@@H]5CC[C@]43C)[C@@H]12 | 103% | 95.9% | 89% | 102% | 103% | 78.5% | 101% | 84.5% | 99.2% | 100%
2 | COc1ccc(-c2nc(N/N=C/c3cccc(Br)c3)nc(N3CCOCC3)c2C#N)cc1 | 7.3% (active) | 21.5% | -17.7% (active) | 93.4% | 52.4% | 47.8% | 72% | 84.4% | 91.3% | -8.47% (active)
3 | CC1(C)[C@H](O)CC[C@]2(C)[C@@H]1CC[C@@]13C[C@@H](CC[C@H]12)[C@@](O)(CO)C3 | 105% | 112% | 102% | 99.7% | 108% | 111% | 101% | 105% | 103% | 108%
4 | O=C(Nc1cccc(C2=NCCN2)c1)c1ccc(OCCCOc2ccc(C(=O)Nc3cccc(C4=NCCN4)c3)cc2)cc1 | 90.7% | 12.9% | -1.39% (active) | 14.9% | 24.8% | 29.8% | 2.98% (active) | -10.5% (active) | -33.4% (active) | -67.4% (active)
5 | CC1CCN(C(=O)OCc2nc3nc(Cl)nc(N4CCOCC4)c3[nH]2)CC1 | -12.2% (active) | -66.8% (active) | 14.8% | 60.3% | -89.2% (active) | -59.2% (active) | -27.3% (active) | -94.1% (active) | -86.4% (active) | -86.4% (active)
6 | CC(=O)NCCCS(=O)(=O)O | 103% | 98.4% | 98.7% | 103% | 102% | 83.9% | 120% | 101% | 94.4% | 107%
7 | COc1ccc(C(O)c2cc3c(N)c(C(=O)Nc4ccc(Br)cc4)sc3nc2C)cc1 (stereo not given) | 18.2% | -34.2% (active) | -10.8% (active) | 36.1% | 17.2% | 18.2% | 16.4% | 26.1% | 33.4% | 60%
8 | COc1ccc(/C=C2\COc3ccc(-c4ccccc4)cc3C2=O)cc1O | 19.6% | 25.8% | 31.9% | 71.8% | 5.71% (active) | 27.8% | 32.3% | 41% | -13.5% (active) | 46.7%
9 | COc1ccc(C(=O)c2cc(C)c(OC)c(C)c2)c(OC)c1O | 8.64% (active) | 26.6% | 57.8% | 22.2% | 14.5% | 19.5% | -34.5% (active) | 30.3% | 21.5% | 48.8%
10 | COc1ccc(-c2nc(SCC(C)C)nc(N/N=C(/C)c3ccc(OC)c(OC)c3)c2C#N)cc1 | 79.8% | 90.4% | 80.2% | 78.2% | 89.6% | 52.5% | 74.6% | 81.2% | 84.3% | 84.5%
11 | O=S(=O)(NCCNc1nccc(-c2c(-c3ccc(F)c(O)c3)nc3occn23)n1)c1ccccc1 | 76.6% | 61.5% | 71.9% | 73.8% | 60.4% | 55.8% | 22.8% | 6.23% (active) | 33.7% | 27.3%
12 | COc1ccc(/C=N/C2=C(C#N)C(c3ccccc3[N+](=O)[O-])c3ccc4ccccc4c3O2)cc1 (stereo not given) | 75.3% | 112% | 61.3% | 96.6% | 101% | 71.7% | 81.9% | 81.1% | 90.3% | 113%
13 | FCc1nc2nc(Cl)c(Cl)nc2[nH]1 | 103% | 99.4% | 91.2% | 94.9% | 101% | 95.2% | 99.4% | 94.9% | 95.3% | 105%
14 | CO[C@@H]1[C@H](N(C)C(=O)c2ccccc2)C[C@@H]2O[C@]1(C)n1c3ccccc3c3c4c(c5c6ccccc6n2c5c31)C(=O)NC4=O | 25% | 42.8% | -14.8% (active) | 63.6% | 44.3% | 26.3% | 40% | 34.1% | 31.4% | 83.1%
15 | CS(=O)(=O)c1ccc(-c2cc3c(oc2=O)-c2ccccc2OC3O)cc1 (stereo not given) | 94.4% | 105% | 84.6% | 89% | 97.7% | 89.8% | 101% | 92.2% | 98% | 101%
16 | Cc1nn(-c2ccccc2)c(N2CCOCC2)c1/C=N/N=c1\sc2ccccc2n1C | 39.1% | 66.5% | 99.2% | 87.3% | 55.2% | 49% | 38.5% | 71.1% | 57.9% | 75.9%
17 | CC(C)Sc1nc(NN)c(C#N)c(-c2ccccc2)n1 | 96.5% | 111% | 92.7% | 95.9% | 100% | 85.1% | 99.7% | 90.6% | 96.7% | 90.4%
18 | CCN1C(=O)N(CC)C2C1NN=c1s/c(=C3\C(=O)Nc4ccccc43)c(=O)n12 (stereo not given) | 26.8% | 5.74% (active) | -13.6% (active) | 36.5% | 31.4% | 22.6% | 19.5% | 30.9% | 42.2% | 53%
19 | COc1ccc(C(=O)/C=C/c2ccc(OCc3ccccc3)c(OC)c2)cc1OC | 45.8% | 10.6% | 34.1% | 87.1% | 10.1% | 46% | 66.1% | 70.8% | 34.3% | 89.6%
20 | COc1cc2nc(Cc3ccc(C)cc3)[nH]c(=O)c2cc1OC | 104% | 107% | 95.6% | 97.9% | 117% | 101% | 109% | 95.1% | 105% | 96.6%
21 | O=C(NNc1nc(Cl)nc(N2CCN(C(c3ccccc3)c3ccccc3)CC2)n1)c1ccccc1 | -60.1% (active) | -78.9% (active) | -26.3% (active) | 32.4% | 27.3% | -46.9% (active) | 79.4% | 3.38% (active) | -88.7% (active) | -6.33% (active)
22 | COc1cc(NCC(O)CN(CC(C)C)CC(C)C)c2nc(C)ccc2c1 (stereo not given) | 84.8% | 80.2% | 97.9% | 96% | 91.3% | 75.3% | 93.5% | 88.9% | 90.1% | 100%
23 | CNC(=O)Nc1ccc(-c2nc(N3CCOCC3)nc3c2cnn3C2CCOCC2)cc1 | 8.73% (active) | 6.44% (active) | -37.9% (active) | 7.91% (active) | 4.14% (active) | 6.22% (active) | -47.7% (active) | -39.6% (active) | 4.58% (active) | -14.1% (active)
24 | COc1ccc(-c2nc(SC(C)C)nc(NNC(N)=O)c2C#N)cc1 | 58.6% | 106% | 59.1% | 89% | 93.5% | 75.9% | 89.1% | 85.8% | 76.7% | 93%
25 | COc1ccc(/C=N/NC(=O)c2cccc3cc[nH]c23)cc1O | 33.2% | 19.7% | 18.6% | 39.7% | 26.6% | 31.5% | 2.92% (active) | 33% | 53.1% | 63.4%
26 | CCN(CC)CCCC(Nc1c2ccc(Cl)cc2nc2ccc(OC)cc12)c1ccc(Cl)cc1 (stereo not given) | -54.7% (active) | -49.6% (active) | 16.7% | 6.15% (active) | -85.9% (active) | 33.6% | -93.7% (active) | -70.6% (active) | -83.3% (active) | -88.7% (active)
27 | COc1ccccc1Nc1cc(O)c2c(=O)cc(-c3ccccc3)oc2c1 | 29.3% | 17% | -4.79% (active) | 43.9% | 22.1% | 54.5% | 24.6% | 35.8% | 39.9% | 56.5%
